In PubChem BioAssay AID1479 (National Center for Advancing Translational Sciences (NCATS), 2009):
The campaign covered roughly 280,000 compounds. About 820 (0.29%) were called active. Not shown: some 1% with an inconclusive outcome. The call rests on the fitted dose curve; in most records, active means well fitted curve in either direction with a large enough effect; inconclusive means small, poorly fitted or top-dose-only effect; inactive means flat fitted curve, though single readings scatter. The full list was thinned out, with actives kept by preference.

Test: Total Fluorescence Counterscreen for Inhibitors of the Interaction of Thyroid Hormone Receptor and Steroid Receptor Coregulator 2
Conditions: TRb/SRC2 Texas Red total fluorescence interference; series mostly up to 106 µM; fluorescence change, negative = quenching: at the top concentration
Description: NIH Molecular Libraries Probe Production Network [MLPCN]
NIH Chemical Genomics Center [NCGC]
Assay Provider: R. Kip Guy, St. Jude Children's Research Hospital
Thyroid receptor (TR) regulates many homeostatic processes including basal metabolism, cardiovascular function, body weight, and lipid trafficking. TR modulators are potential therapeutics for obesity and hyperlipidemias but current thyroid analogs have undesirable side effects, particularly cardiac stimulation. To identify inhibitors that specifically prevent the interaction of TR with the steroid receptor […] 2 (SRC2), a fluorescence polarization assay was screened. This assay detects interaction of the ligand-binding domain of human TRb with a Texas Red labeled SRC2 peptide, corresponding to a 20 amino acid region of the nuclear receptor interaction domain (Arnold et al., 2006). Total fluorescence (555 nm excitation and 632 nm emission) was measured to identify potential fluorescent and light absorbing compounds. Such compounds may be artifacts that interfere with the fluorescence polarization assay.
Arnold, L. A.; Estebanez-Perpina, E.; Togashi, M.; Shelat, A.; Ocasio, C. A.; McReynolds, A. C.; Nguyen, P.; Baxter, J. D.; Fletterick, R. J.; Webb, P.; Guy, R. K. A high-throughput screening method to identify small molecule inhibitors of thyroid hormone receptor coactivator binding. Sci STKE 2006, p 13.
NCGC Assay Protocol Summary:
For screening, 5 uL/well 0.6 uM TRb and 20 nM SRC2 Texas Red in protein buffer (20mM Tris hydrochloride, 100mM NaCl, 10% glycerol, 1mM EDTA, 0.01% NP-40, 1mM DTT, 1uM T3 and 5% DMSO) was dispensed into black solid 1536-well plates (Grenier) using a solenoid-based dispenser. Following transfer of 23 nL compound or DMSO vehicle by a pin tool, the plates were centrifuged 15 s at 1000 RPM and incubated 5 hr at ambient temperature. The plates were read by an Envision (Perkin Elmer) to detect fluorescence polarization of SRC2 Texas Red (555 nm excitation and 632 nm emission). Data were normalized to unbound (all components except TRb) and bound SRC2 Texas Red controls. Total fluorescence (TF) was calculated as follows: TF = S + 2P where S and P are fluorescence readings in the parallel and perpendicular channels, respectively.
Keywords: NIH Roadmap, MLPCN, MLI, MLSMR, qHTS, NCGC, qHTS, thyroid hormone receptor, steroid receptor coactivator, fluorescence polarization
On the % scale 0 is the no-effect control and ±100 the full control effect; potency means the concentration at half of the fitted maximal effect; tags describe the fitted curve by direction and shape or compound fluorescence and quenching.

Structure (SMILES)	fluorescence change, negative = quenching	Potency
Cc1oc2ccc(O)c(CN3CCC(C)CC3)c2c1C(=O)Nc1ccccc1	-29.7% (inactive)	–
COc1ccccc1NC(=O)CSc1oc(-c2ccco2)nc1S(=O)(=O)c1ccc(Br)cc1	0.994% (inactive)	–
COc1cc(OC)c(-n2cc(-c3ccc(Cl)cc3)[nH]c2=O)cc1Cl	–	126 µM [quencher] (active)
CCOc1ccccc1NC(=O)Cn1c(=O)n(-c2cccc(C)c2)c(=O)c2c1c1cc(OC)ccc1n2C	0.837% (inactive)	–
COc1cccc(CC2(CO)CCCN(CC3=Cc4cc(OC)ccc4OC3)C2)c1 (stereo not drawn)	-6.57% (inactive)	–
COc1ccc(CNC(=O)Cc2coc3ccc(C(C)C)cc23)cc1	-20.8% (inactive)	–
COc1ccc(-c2c(C)nn3c(N4CCC(C(=O)N5CCCCC5)CC4)cc(C)nc23)cc1OC	-3.06% (inactive)	–
CCc1ccccc1NC(=O)CSc1nc(C)c(C(=O)Nc2ccccc2)c(-c2ccc(Cl)cc2)c1C#N	1.72% (inactive)	–
CCOC(=O)c1ccc(NC(=O)CC2C(=O)N(c3cccc(OC)c3)C(=O)N2C2CCCCC2)cc1 (stereo not drawn)	-1.55% (inactive)	–
COc1ccc(OC)c(NC(=O)CSC2=Nc3ccccc3C3=NC(CC(=O)NCc4ccc(F)cc4)C(=O)N23)c1 (stereo not drawn)	-3.96% (inactive)	–
Cc1ccc(Cn2c(CNC(=O)Cc3cccc(C)c3)nc3cccnc32)cc1	0.294% (inactive)	–
CCCSc1ncc(Cl)c(C(=O)Nc2sc3c(c2C(=O)NCCOC)CCCC3)n1	–	0.1 µM [quencher] (active)
Cc1ccc(-c2cn3c(n2)sc2cc(C(=O)NCc4cccs4)ccc23)c(C)c1	4.67% (inactive)	–
COc1ccc(CNc2nc(-c3ccccc3)nn2C(=O)c2ccccc2OC)cc1	1.36% (inactive)	–
CCOC(=O)C1CCN(c2nc3c(S(=O)(=O)c4ccc(CC)cc4)nnn3c3ccc(Cl)cc23)CC1	3.96% (inactive)	–
O=C(CCSCc1ccccc1F)N1CCN(c2ccc(Cl)cc2)CC1	-2.62% (inactive)	–
COc1ccccc1CNC(=O)Cn1nc(C)c2nn(-c3ccc(Cl)cc3)c(C)c2c1=O	-3.71% (inactive)	–
Cc1cccc(CSc2nc3ccncc3n2CC(=O)N(C)C2CCCCC2)c1	-0.651% (inactive)	–
CCN(CC)S(=O)(=O)c1ccc2c(c1)nc(CN(C)C(=O)Nc1ccc(Cl)cc1)n2C	0.355% (inactive)	–
O=S(=O)(c1cccs1)N1CCN(Cc2ccccc2)CC1	-0.111% (inactive)	–
CC(C)CC(=O)Nc1nnc(S(=O)(=O)N(C)c2ccc(Cl)cc2)s1	-12.2% (inactive)	–
CCOC(=O)c1c(NC(=O)Cc2coc3ccc(CC)cc23)sc2c1CCC2	7.09% (inactive)	–
COc1cccc(NC(=O)C2CCN(c3cc(C)nc4c(-c5ccc(Cl)cc5)c(C)nn34)CC2)c1	–	89.1 µM [quencher] (active)
Cn1c(=O)n(C)c2cc(C(=O)Nc3ccc4c(c3)OCO4)ccc21	-0.997% (inactive)	–

Structure (SMILES)	fluorescence change, negative = quenching	Potency
CN(Cc1ccccc1)C(=O)CCS(=O)(=O)c1cc(Br)cc2c1N(C(=O)C1CC1)CC2	-2.08% (inactive)	–
COC(=O)c1ccc(CSc2nncn2N)cc1	-0.734% (inactive)	–
COc1ccc(N2CCN(c3nc(-c4ccccc4F)nc4ccccc34)CC2)cc1	0.258% (inactive)	–
Cc1ccccc1CN1C(=O)c2ccccc2Sc2ccc(C(=O)NCCCN3CCOCC3)cc21	0.0604% (inactive)	–
CN(C)S(=O)(=O)c1cccc(NC(=S)N/N=C/C(=O)c2ccccc2)c1	–	4.47 µM [quencher] (active)
O=C(/C=C/Nc1ccccc1OC(F)(F)F)C(F)(F)F	-0.288% (inactive)	–
CCCn1c2ccccc2c2cnn(CC(=O)N(C)c3ccccc3CC)c(=O)c21	-7.64% (inactive)	–
Cn1c(=O)[nH]c(=O)c2c1nc(NCCc1ccccc1)n2Cc1ccc(F)cc1	-0.664% (inactive)	–
Clc1nc(Cl)c(Cl)c(Cl)c1Cl	-4.5% [at 201 µM] (inactive)	–
CCC(=O)N1N=C(c2ccc(OC)cc2)CC1c1cn(-c2ccccc2)nc1-c1cccs1 (stereo not drawn)	0.912% (inactive)	–
Cc1c2cnn(-c3ccccc3)c(=O)c2c(C)n1C(C)C(=O)Nc1ccc(Br)cc1F (stereo not drawn)	-3% (inactive)	–
CCOC(=O)c1ccc(CSc2nnc3cc(C)c4ccccc4n23)cc1	–	1.41 µM [quencher] (active)
COc1ccc(CCC(=O)NCc2ccc3c(c2)CCN3C(=O)c2ccc(F)cc2)cc1	-12.6% (inactive)	–
CCOc1cccc(C(=O)Nc2nnc(S(=O)(=O)N(C)c3ccc(C)cc3)s2)c1	-11.7% (inactive)	–
CCCCn1cc(S(=O)(=O)c2ccc(OCC)cc2)c(=O)c2cc(OC)c(OC)cc21	-1.29% (inactive)	–
O=C(Nc1ccc2c(c1)OCO2)c1ccc(N2C(=O)c3ccccc3C2=O)cc1	–	0.0079 µM [quencher] (active)
O=C(Nc1ccc(OC(F)(F)F)cc1)c1cc2c(=O)n3ccccc3nc2s1	-8.23% (inactive)	–
CCn1c2ccccc2c2cc(NC(=O)COc3ccc(C)cc3C)ccc21	-2.08% (inactive)	–
COCCNc1ncnc2c1c(-c1ccccc1)cn2-c1ccc(C)c(Cl)c1	-0.894% (inactive)	–
Cc1c(NC(=O)C(C)(C)C)cccc1-c1nc2ccccc2s1	7.43% (inactive)	–
Cc1ccccc1C(=O)Nc1nnc(S(=O)(=O)N(C)c2ccc(Cl)cc2)s1	–	31.6 µM [quencher] (active)
O=C(NCCc1ccccc1)c1cnc2sc(N3CCCC3)nn2c1=O	3.65% (inactive)	–
Cc1nc2nc(SCC(=O)NC3CCC(C)CC3)nn2c(C)c1Cc1ccccc1Cl (stereo not drawn)	-2.74% (inactive)	–
Cc1ccc(NC(=O)c2ccc(CN3CC(=O)N4CCCCC4C3=O)cc2)c(Cl)c1 (stereo not drawn)	–	70.8 µM [quencher] (active)
